# Screens as filed in PubChem.
# Hits are enriched below; roughly 3.9% of the tested compounds scored in any of these assays.
# HepG2 tox – counter-screen for TGF-b inhibitors: cytotoxicity in HepG2 cells; HepG2 CAGA-GFP viability, ATP luminescence, 18 h; Potency, µM (top dose mostly 46.1 µM), inactives show at the top dose activity change, negative = cytotoxicity, most hits filed as cytotoxic; 410,000 compounds, 0.76% hits
#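 HepG2 CAGA-GFP cells (1000/well, DMEM with 1% FBS) received compound, then TGF-beta at 500 pg/mL final, and were incubated 18 hours at 37 degrees C. Viability was read by CellTiter-Glo luminescence. Media-only wells were set as complete cell-killing and DMSO as no toxicity.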
# TGFb SMAD3 inh – TGF-b pathway inhibition. AID 588855. 410,000 compounds, 1.2% hits. Potency, µM (top dose mostly 46.1 µM), for the others: top-dose activity, negative = inhibition, most hits filed as inhibitors. HepG2 CAGA-GFP TGF-b/SMAD3 reporter, GFP fluorescence, 18 h; TGF-beta stimulated, 500 pg/mL final; note: % is set by controls: 0 for no effect and ±100 for the full control effect; nearly all actives have a fitted effect of over 65% in size
#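 Inhibition was scored as loss of TGF-beta-induced (500 pg/mL final, 18 hours, 37 degrees C) GFP in HEPG2 cells carrying a CAGA-GFP reporter, in DMEM with 1% FBS. Well GFP was summed per cell; Activity was normalised to unstimulated and stimulated DMSO wells, then concentration-response fitting.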
# S2 tox – reduces viability in counter-screen for ATXN expression inhibitors. S2 cells (HEK-293 line with an ATXN2-luciferase reporter) viability, CellTiter-Fluor protease fluorescence, 24 h. Potency, µM (doses to about 56.7 µM), actives largely listed as cytotoxic. 400,000 compounds, 0.49% hits. AID 651635; note: nearly all actives have a fitted effect of over 40% in size
# ATXN2 expr inh – inhibitors of ATXN2 expression; HEK-293 ATXN2-luciferase reporter, luminescence, 24 h; Potency, µM (doses to about 57 µM), without a hit: at the top dose activity change, negative = inhibition, hits mostly inhibitors; 360,000 compounds, 0.72% hits; AID 1745845; note: % is set by controls: 0 for no effect and ±100 for the full control effect; nearly all actives have a fitted effect of over 55% in size
#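 ATXN2-luciferase reporter cells (luciferase flanked by upstream and downstream ATXN2 gene portions) were treated 24 h at 37 °C with compounds at up to 57 uM. SteadyGlo luminescence gave expression; GF-AFC fluorescence gave viability.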
# HT1080-NT tox – kills 2HG-producing HT-1080-NT fibrosarcoma cells. AID 686970. Potency, µM (series often up to 46.1 µM), for inactives: at the top dose activity, negative = less viability, usual class: cytotoxic. HT-1080-NT fibrosarcoma viability, CellTiter-Glo ATP luminescence, 48 h. 360,000 compounds, 1.6% hits;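 note: NT is the 2HG producing partner of a matched IDH1 knockdown line; 0% = DMSO-treated cells and -100% = media-only wells without cells; nearly all actives have a fitted effect of over 55% in size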
#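 Compounds were tested in concentration-response format on HT-1080-NT cells for 48 hours at 37 degrees C. Cell viability came from CellTiter-Glo luminescence; curves were classified by r2, response magnitude and activity.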
# HT1080 IDH1KD tx – HT-1080 IDH1 knockdown cell toxicity (counter line). 360,000 compounds, 2% hits. AID 686971. HT-1080 IDH1 knockdown viability, ATP luminescence, 48 h. Potency, µM (series often up to 46.1 µM), without a hit: at the top dose activity, negative = toxicity, actives largely listed as cytotoxic;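 note: 0% = DMSO wells and -100% = cell-free medium wells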
#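 HT-1080-IDH1KD cells (IDH1 knocked down), 750/well in RPMI with 5% FBS, treated with compound 48 h at 37 degrees C. Viability by CellTiter-Glo luminescence, normalised to DMSO and no-cell wells; concentration-response curves classed.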
# The depositor's hits bear a star; i = inactive; ? = inconclusive; / = no result given; ! = a repeat was not active; [ ] = remark or other dose. Calls come from the whole dose curve; as a rule, active = well fitted curve in the direction sought with a large enough effect; inconclusive = small, poorly fitted or top-dose-only effect, or another doubt; inactive = no such curve, though single readings can be large; an effect the other way counts as inactive or inconclusive. Potency is the fitted concentration of half-maximal effect.
SMILES,HepG2 tox,TGFb SMAD3 inh,S2 tox,ATXN2 expr inh,HT1080-NT tox,HT1080 IDH1KD tx
O=C(N/N=C/c1ccccc1O)c1ccncc1,-33%,-5%,?,3.5µM*!,?,?
COc1cccc(-c2sc3ccccc3c2-c2ccc(OCCN3CCCC3)cc2)c1,20µM*,?,?,28µM*,?,?
O=C(N/N=C/c1cccc(F)c1)c1cc(-c2ccco2)nc2ccccc12,-27%,0%,?,13%,?,16µM*
Cc1cccc(C(=O)N2CCc3cc(-c4csc(NC(=O)CN5CCCC5)n4)ccc32)c1,-27%,-23%,?,-32%,21µM*,16µM*
CC(NC(=O)c1ccc([N+](=O)[O-])o1)C12CC3CC(CC(C3)C1)C2 (configuration not stated),-51%,11µM*,i,-26%,18µM*,?
CC1=C(CC(=O)c2ccccc2)C(=O)c2ccccc2C1=O,6.3µM*,6.3µM*,i,6%,?,?
Clc1ccc2c(c1)Nc1ccccc1S2,/,/,i,-5%,/,/
CCc1ccccc1SCc1noc(C(=O)NCC2CCCO2)c1C(=O)O (configuration not stated),7%,-2%,i,2%,29%,-1%
COc1ccc(-c2cn(-c3ccc(OC)cc3)c3[n+]2-c2ccccc2CC3)cc1,-22%,?,?,?,26µM*,?
Cc1ccnc2c(Cl)cccc12,-25%,?,/,/,/,/
COc1ccccc1NC(=O)c1nc(SCc2ccc(F)cc2)ncc1Cl,-16%,-1%,/,/,/,/
CC(=O)Nc1ccc(C(=O)N2CCCCC2c2cc(C(=O)NC(C)C)no2)cc1 (configuration not stated),-4%,2%,i,13%,16%,12%
COC(=O)[C@@H]1CCCN1C(=O)c1c(OC)cc(=O)n2c1CCN(Cc1ccc3c(c1)OCCO3)CC2,/,/,i,/,/,/
CN1CCN(C(=O)c2cc3nc(-c4ccccc4)cc(-c4ccccc4)n3n2)CC1,-9%,10%,i,-13%,15µM*,?
CCOc1ccc2c(c1)NC(c1cccs1)=NC(c1ccc(F)cc1)=N2,-13%,?,i,11%,/,/
OC(CNCc1ccccc1F)COc1cccc2ccccc12 (configuration not stated),-181%,?,i,-30%,?,15µM*
CC(C)(C)C(=O)Nc1ccc2c(c1)C(=O)C(=O)c1ccccc1-2,/,/,/,/,0.79µM*,0.79µM*
OC1(c2ccc(Br)cc2)CCNCC1,-57%,?,i,?,22µM*,?
Cc1nc2c(C(=O)N(C)Cc3ccccc3)c[nH]n2c(=O)c1Cc1ccc(Cl)cc1,-31%,?,i,-31%,/,/
O=C(NCC(c1ccco1)N1CCc2ccccc21)c1ccccc1F (configuration not stated),10%,-1%,i,4%,2%,3%
COc1ccc(-n2nc3cc(C)c(NC(C)=O)cc3n2)cc1,1%,9%,i,8.9µM*,16%,19%
COc1ccccc1C(=O)N(Cc1ccccc1)c1ccc(C)cc1,-18%,2%,i,-12%,-2%,-4%
O=C(CNC(=O)Cc1ccccc1)NCc1cccs1,4%,-3%,i,7%,13%,17%
CCOc1ccc(S(=O)(=O)N2CCCCC2)c2ccccc12,-76%,0%,i,-10%,-11%,21µM*
Cc1ccccc1CNC(=O)c1oc2c(c1C)-c1nn(Cc3ccc(Cl)cc3)cc1CC2,-13%,-7%,/,/,/,/
SMILES,HepG2 tox,TGFb SMAD3 inh,S2 tox,ATXN2 expr inh,HT1080-NT tox,HT1080 IDH1KD tx
COc1ccc(OC)c(Nc2cc3ccccc3c(=O)[nH]2)c1,-38%,-19%,i,-13%,?,18µM*
COc1cc(Nc2c3c(nc4ccccc24)CCCC3)cc(OC)c1OC,-49%,-7%,?,35%,?,?
Cc1ccn2c(=O)c(C(=O)Nc3ccc(F)c(C(F)(F)F)c3)cnc2c1,-16%,4%,i,2%,/,/
COc1cc(CNCc2cccc3ccccc23)cc(OC)c1,-36%,?,i,/,-11%,-7%
O=C(Cn1nc2c(cc1=O)CCCC2)NCc1ccc(Cl)cc1,-6%,?,/,/,/,/
CCCN1C(=O)/C(=C/c2ccc(C)s2)SC1=Nc1ccc(OC)cc1,-4%,3%,i,-10%,5%,13%
NC(Cc1ccc(Cl)cc1)c1csc(Nc2cc(Oc3ccccc3)ncn2)n1 (configuration not stated),-114%,?,/,-21%,18µM*,18µM*
Cc1cccc(N2CCN(C(=O)C3CCN(S(=O)(=O)c4cn(C)cn4)CC3)CC2)c1C,-18%,0%,/,/,/,/
Cc1c(Cl)cccc1NS(=O)(=O)c1ccc(-c2cnc(C3CC3)o2)cc1,-109%,2.8µM*,?,0%,/,/
O=C1C(Cl)=C(NS(=O)(=O)c2ccc([N+](=O)[O-])cc2)C(=O)c2ccccc21,-191%,?,40µM*,18µM*,?,?
CN(C)CCCNc1nc2cc(-c3ccccc3)sc2c(=O)n1C,-19%,-3%,i,-2%,9.2µM*,?
N#Cc1ccc(Nc2nc(-c3ccccc3)c(C(=O)c3ccccc3)s2)cc1,11µM*,?,?,?,?,?
CCc1ccc2c(c1)[C@H]1OCC[C@H]1[C@@H](c1cccs1)N2,-2%,-28%,i,-1%,4.1µM*,3.7µM*
COc1ccccc1CCNC(=O)C(C)n1nc(C)c2c(C)n(-c3ccccc3)nc2c1=O (configuration not stated),-12%,8%,i,-30%,-5%,-10%
